Tg IFNy HTS – T. gondii growth inhibition under IFN-gamma | Toxoplasma gondii growth in IFN-gamma-treated host cells; active compounds read low | activity change, negative = inhibition, % (concentration not given with the values) | hit rate 3.8% among 69,000; in the data active means activity change below about -70%, passing the limit was not always enough;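 further: host cells are HeLa cells infected with Toxoplasma gondii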
* = called active by the depositor; ! = repeats disagree. Shown is part of a subset that was picked to be rich in hits.

SMILES	Tg IFNy HTS
O=C(Cn1ncc2c(N3CCCC3)ncnc21)Nc1cccc(Cl)c1	-55
Cc1oc(-c2ccccc2)nc1Cn1nnc(C(=O)Nc2ccccc2)c1C	-64
COCC1CCC2(CCN(C(=O)C3CC(F)(F)C3)CC2)N1CC1CC1 (stereo not drawn)	5
CCN1C(=O)CC(c2ccccc2)C12CCN(C(=O)[C@H]1CCCO1)CC2 (stereo partly drawn)	-19
O=S(=O)(Nc1cscc1S(=O)(=O)c1ccccc1)c1ccccc1C(F)(F)F	26
C[C@@H]1CN([C@@H](C)CO)C(=O)CCCn2nncc2CO[C@H]1CN(C)C(=O)c1cc(-c2ccccc2)on1	93
CC#CC1(O)CCC2C3CCC4=CC(=O)CCC4=C3C(c3ccc(N(C)C)cc3)CC21C (stereo not drawn)	-22
O=c1c(N=Nc2ccccc2)c(-c2ccccc2)[nH]n1-c1ccccc1	11
O=C(Nc1ccccc1OCC1CCCCO1)C1CC(=O)N(c2cccc(F)c2)C1 (stereo not drawn)	11
CNC(=O)C1Cn2ccnc2C2(CCN(Cc3nccs3)CC2)O1 (stereo not drawn)	17
Cc1noc(C)c1NC(=O)c1ccc(CN2CCCC2c2ccccn2)cc1 (stereo not drawn)	-30
COc1ccc(C(=O)N(c2ccc(C(C)C)cc2)C2(C(=O)NCc3ccccc3)CCN(C(C)=O)CC2)cc1	-96*
COc1ccc(CC(=O)N2CCn3cnc(COCC4CC4)c3C2)cc1	4
Cc1cc(=O)oc2cc(CN(Cc3nccn3C)C3CC3)ccc12	2
COc1ccc(C(=O)NCCc2csc(-c3ccc(Cl)cc3)n2)cc1OC	15
Cc1ccc(NC(=O)CC(=O)N(C)Cc2nonc2C)c(C)c1	44
COc1ccc(CC(=O)N2CCC3(CC2)Nc2ccc(C)c(C)c2-n2cccc23)cc1	68
CC1Cc2ccccc2N1S(=O)(=O)c1csc(C(=O)Nc2ccccc2)c1 (stereo not drawn)	-103*
CC(C)N(Cc1cc2ccccc2o1)CC1CCC(=O)N1 (stereo not drawn)	5
Cc1oc(-c2ccc(C(=O)NCc3ccccc3Cl)cc2)nc1CN1CCc2ccccc21	-49
CN1CCC(N2CCC(C(=O)N(C)C)CC2)CC1	-13
Oc1cc(-c2cccc(Cl)c2)cc2c1OCCN(Cc1cscn1)C2	-23
CCOC[C@@H]1CCC2C(CCN2C(=O)NCc2cccc(F)c2)O1 (stereo partly drawn)	101
COCCN(C)C(=O)c1nc2c(s1)CCCN2c1ccccc1	-6
COc1ccccc1OCc1cc(C(=O)N(C)Cc2cc(C)no2)no1	-9
SMILES	Tg IFNy HTS
Cn1ccnc1CN(CC1CCC(N)CC1)C1CC1 (stereo not drawn)	-5
COc1ccc(C2c3[nH]c4ccccc4c3CCN2C(=O)c2ccc(N(C)C)cc2)cc1 (stereo not drawn)	58
CC(NC(=O)C1CCN(c2nc3ccccc3n2C)CC1)c1cccs1 (stereo not drawn)	16
CCC(CC)C(=O)Nc1cc(Cl)ccc1OC	-3
O=C(N/C=C/c1ccsc1)Sc1cc(C(F)(F)F)cc(C(F)(F)F)c1	48
Cc1cccc(CN2CC3(CCN(C(=O)c4ccno4)CC3)CC2=O)c1	-33
Cc1ccc(CN2CC[C@H]3OCC[C@]3(C(=O)N3CCCO3)C2)o1	-1
c1cc(-c2ccn[nH]2)cc(-n2cnnc2)c1	71
CCOC(=O)c1nc(N(CCC(=O)OC)c2ccccc2)c2ccccc2n1	-26
O=C(Cn1ncc2c(N3CCCCCC3)ncnc21)NCc1ccc(Br)cc1	-93*
CCc1ccc(C(=O)Nc2ccc(-c3nc(Cn4nc(C)cc4C)c(C)o3)cc2)cc1	-61
Fc1ccccc1CNc1nc(-c2nnc(-c3cccc(Cl)c3)o2)nc2ccccc12	-80*
CC1CCN(c2ncnc3c2cnn3CC(=O)NCc2ccccc2)CC1	-101*
CCOc1ccc(S(=O)(=O)N2CCc3nc(-c4ccc(OC)cc4)sc3C2)cc1	42
CCCNC(=O)c1cncc(N(C)S(=O)(=O)c2ccc(C)cc2)c1	1
O=S(=O)(c1cccs1)N1CCCC1c1ccccn1 (stereo not drawn)	-6
O=C(Nc1cc(C(F)(F)F)cc(C(F)(F)F)c1)Nc1sccc1Cl	-95*
COc1ccc(C)cc1NC(=O)c1c(O)c2cccnc2n(-c2cccc(F)c2)c1=O	62
O=C(CNCC(c1ccccn1)N1CCOCC1)Nc1cnccn1 (stereo not drawn)	3
COc1cccc(S(=O)(=O)Nc2ccc3c(c2)C(=O)N(C)C[C@H](OC)[C@H](C)CN(Cc2ccccc2F)[C@@H](C)CO3)c1	-45
Cc1ccc(NC(=O)Cn2ncc3c(N4CCN(c5ccccc5)CC4)ncnc32)c(Cl)c1	197
O=C(NCCc1csc(-c2ccc(Cl)cc2)n1)c1ccco1	-81*
CCN1c2cc(C)ccc2-n2cccc2C12CCN(S(=O)(=O)c1ccc(C)c(C)c1)CC2	-112*
O=C1OC(=O)C2C3CCC(O3)C12 (stereo not drawn)	-75*
Cc1oc(-c2ccccc2)nc1CN1C(=O)C(O)(c2cccc(F)c2)c2ccccc21 (stereo not drawn)	-105*
CCOC(=O)N1CCC(N2Cc3ncccc3C2=O)CC1	-3
C[C@@H]1CN([C@H](C)CO)S(=O)(=O)c2ccc(C#Cc3ccccc3F)cc2O[C@@H]1CN(C)C(=O)Cc1cccnc1	-99*

Screens as filed in PubChem.
